According to PubChem BioAssay AID588446 (NMMLSC, 2011):
Activity calls are given as the source filed them.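 Rule for the calls: active = dose fit with top-dose inhibition above 36% and EC50 error under a fifth of EC50, and EC50 under 30 µM; inactive = the rest.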

Each molecule was assayed against Integrin alpha-4 (Homo sapiens) (UniProt P13612) (assay: inhibitors of fluorescent LDV binding to VLA-4 – cell-based, plate-based, flow cytometry, set 2, orthogonal assay, dose response (AID 588446)). Settings: cells, LDV-FITC binding displacement; series mostly up to 66.7 µM.
Chain of Integrin alpha-4 (Homo sapiens) (P13612 whole entry, looked up): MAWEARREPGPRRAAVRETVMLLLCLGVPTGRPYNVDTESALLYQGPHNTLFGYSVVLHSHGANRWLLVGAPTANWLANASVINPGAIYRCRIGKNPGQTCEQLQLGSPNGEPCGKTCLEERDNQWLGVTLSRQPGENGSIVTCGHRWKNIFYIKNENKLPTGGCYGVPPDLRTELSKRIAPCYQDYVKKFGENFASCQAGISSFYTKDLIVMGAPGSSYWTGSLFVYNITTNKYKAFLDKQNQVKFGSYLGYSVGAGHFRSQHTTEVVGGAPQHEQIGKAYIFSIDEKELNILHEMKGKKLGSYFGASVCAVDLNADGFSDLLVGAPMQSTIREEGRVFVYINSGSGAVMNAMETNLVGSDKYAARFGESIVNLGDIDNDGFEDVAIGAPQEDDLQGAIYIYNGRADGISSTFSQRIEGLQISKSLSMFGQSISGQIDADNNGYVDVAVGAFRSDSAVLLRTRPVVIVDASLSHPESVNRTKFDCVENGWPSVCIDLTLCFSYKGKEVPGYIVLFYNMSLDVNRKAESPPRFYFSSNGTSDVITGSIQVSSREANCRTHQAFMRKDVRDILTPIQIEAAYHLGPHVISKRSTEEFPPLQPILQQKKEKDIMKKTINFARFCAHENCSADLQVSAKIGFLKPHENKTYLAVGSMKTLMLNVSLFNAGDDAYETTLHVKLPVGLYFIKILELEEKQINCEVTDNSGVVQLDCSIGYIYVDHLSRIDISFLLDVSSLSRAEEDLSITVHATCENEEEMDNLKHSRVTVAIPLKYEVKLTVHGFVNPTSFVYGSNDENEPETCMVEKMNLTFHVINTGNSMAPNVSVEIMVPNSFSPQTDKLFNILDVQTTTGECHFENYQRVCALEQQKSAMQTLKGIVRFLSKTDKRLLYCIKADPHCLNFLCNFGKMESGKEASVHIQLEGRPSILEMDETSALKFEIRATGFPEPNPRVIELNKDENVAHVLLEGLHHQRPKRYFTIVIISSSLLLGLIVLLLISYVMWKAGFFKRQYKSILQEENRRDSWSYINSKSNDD

outcome, inactive:
COc1ccccc1N1CCN(CC(=O)c2ccc(F)cc2)CC1
COc1cc(OCc2ccccc2)ccc1CN1CCN(C)CC1
CN1CC(c2nc3ccccc3n2CCOc2ccccc2)CC1=O (centres undefined)
CSc1ccccc1OCc1cc(C(=O)N2CCCC2)no1
O=C1C2CC=CCC2C(=O)N1Cc1csc(Cc2ccccc2)n1 (centres undefined)
Cc1nc(C)c(C(=O)N2CCCC2c2nc3ccccc3s2)s1 (centres undefined)
COc1ccc(C2CCCN2C(=O)c2sccc2C)cc1OC (centres undefined)
COCC(=O)N1CCC2(CCCN(CCc3ccccc3)C2=O)C1 (centres undefined)
CCn1c(C2CC(=O)N(CCc3ccccc3)C2)nc2ccccc21 (centres undefined)
CCn1c(C2CC(=O)N(c3ccccc3OC)C2)nc2ccccc21 (centres undefined)
Cn1cc(C(=O)N2CCCC2c2nc3ccccc3s2)cn1 (centres undefined)
Cc1ccc(C)n1-c1ccc(C(=O)N(C)Cc2ccco2)cc1
CCN1CC(c2nc3ccccc3n2Cc2ccccc2)CC1=O (centres undefined)
CN(Cc1ccco1)C(=O)c1ccc(-n2cnc3ccccc32)cc1
CCOCCn1c(C2CC(=O)N(c3ccccc3)C2)nc2ccccc21 (centres undefined)
COc1ccc(-c2nn(Cc3ccccc3)cc2C(=O)N2CCC2)cc1
Cc1oc(-c2cccs2)nc1CN1C(=O)C2CC=CCC2C1=O (centres undefined)
Cc1cc(C(=O)N2CCCC2c2nc3ccccc3s2)on1 (centres undefined)
COc1ccccc1Cn1c(C2CC(=O)N(C)C2)nc2ccccc21 (centres undefined)
COCCn1c(C2CC(=O)N(c3ccccc3C)C2)nc2ccccc21 (centres undefined)
CC(=O)N(C)Cc1nc2ccccc2n1CCOc1ccc(C)cc1
O=C(c1ccc(OCCN2CCCCC2)cc1)c1c(-c2ccc(O)cc2)sc2cc(O)ccc12
COCCn1c(C2CC(=O)N(Cc3ccco3)C2)nc2ccccc21 (centres undefined)
Cc1ccc(-c2nc(CN3C(=O)C4CC=CCC4C3=O)cs2)cc1 (centres undefined)
Cc1nc2ccccc2n1CCc1noc(COc2ccccc2)n1
CCN1CC(c2nc3ccccc3n2CCOc2ccccc2)CC1=O (centres undefined)
COCCn1c(C2CC(=O)N(c3cccc(C)c3)C2)nc2ccccc21 (centres undefined)
Cc1cc(C(=O)N2CCCC2c2ccc3c(c2)OCCO3)sc1C (centres undefined)
CCOc1ccccc1N1CC(c2nc3ccccc3n2C)CC1=O (centres undefined)
